# In the supplement of paper PMC10981050:
# Values joined by “and” are separate entries in the source; they are usually repeats but may differ in a detail not shown here. Identical values can stand only once. Counter-ions that a name gives are not always drawn.
# Key:
# Assay in all cases: cell viability relative to vehicle control; higher = less cytotoxic
# Conditions in all cases: 10 µM
# K562 = system: K562
# Method in brief: (§1)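 Screening covered the Selleck bioactive, kinase and epigenetic probe libraries, less identity-inconsistent compounds, on CRISPR-edited mutant clones and isogenic wild-type clones of four leukaemia lines. Cells, at 2000 per well in 50 µL medium, received a single 10 µM acoustically dispensed dose. After 48 h the supernatant was removed and CellTiter-Glo luminescence was read. Viability was analysed in Genedata Screener as percent of the on-plate vehicle control.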
# MARIMO = system: MARIMO
# Method in brief: as §1
# MOLM14 = system: MOLM14
# Method in brief: as §1
# OCI-AML2 = system: OCI-AML2
# Method in brief: as §1
Compound,cell viability (K562; SRSF2 genotype: SRSF2 P95H/wt),cell viability (K562; SRSF2 genotype: SRSF2 wt/wt),cell viability (MARIMO; SRSF2 genotype: SRSF2 P95H/wt),cell viability (MARIMO; SRSF2 genotype: SRSF2 wt/wt),cell viability (MOLM14; SRSF2 genotype: SRSF2 P95H/wt),cell viability (MOLM14; SRSF2 genotype: SRSF2 wt/wt),cell viability (OCI-AML2; SRSF2 genotype: P95H/wt),cell viability (OCI-AML2; SRSF2 genotype: wt/wt)
CCN1C[C@]2(COC)CC[C@H](OC)[C@]34C1[C@H]([C@H](OC)[C@H]23)[C@@]1(OC(C)=O)C[C@H](OC)[C@@]2(O)C[C@@H]4[C@@H]1[C@H]2OC(=O)c1ccc(OC)cc1 [Crassicauline A],93.2% and 89.8%,87.5%,84.4%,93.3%,91.8%,90.6%,87.7%,100%
COc1cc(C)[nH]c(=O)c1CNC(=O)c1c(C)n([C@H](C)C2CCOCC2)c2ccccc12,111% and 102%,94.9%,106%,118%,103%,101%,106%,104%
CCOC(=O)Nc1ccc(NCc2ccc(F)cc2)cc1N [Retigabine],98.5%,97.3%,93.7%,110%,102%,105%,98.5%,110%
CN(C)[C@@H]1C(=O)C(C(N)=O)=C(O)[C@@]2(O)C(=O)C3=C(O)c4c(O)ccc(Cl)c4[C@@](C)(O)[C@H]3C[C@@H]12 [Chlortetracycline HCl],106% and 108%,107%,105%,108%,105%,105%,102%,103%
C[C@@H]1CCC=C2C(=O)C[C@H]3OOC(C)(C)[C@H]3[C@]21C [Nardosinone],85.3% and 82.5%,83.5%,84.7%,92.8%,89.8%,91.4%,92.9%,102%
CCNc1nc(Cl)nc(NC(C)C)n1 [Atrazine],97.5% and 94.1%,98.2%,90.6%,102%,93.9%,97%,99.1%,104%
C=CCCCCCCCCC(=O)O[C@H]1CC[C@H]2[C@@H]3CCC4=CC(=O)C=C[C@]4(C)[C@H]3CC[C@]12C [Boldenone Undecylenate],100% and 92.8%,95.7%,86%,89.2%,57.4%,26.7%,38.1%,36.7%
COC1=C[C@]23CCCN2CCc2cc4c(cc2[C@@H]3[C@@H]1O)OCO4 [Cephalotaxine],91.4% and 93.8%,93.5%,91%,93.2%,96.1%,96.5%,90.8%,91.4%
CC(C)=CCC[C@]1(C)C=Cc2c(O)c3c(c(CC=C(C)C)c2O1)O[C@]12C(=C[C@@H]4C[C@H]1C(C)(C)O[C@@]2(C/C=C(/C)C(=O)O)C4=O)C3=O [Gambogic Acid],1.29% and 0.59%,0.98%,0.39%,0.5%,0.42%,0.51%,0.38%,0.45%
CC(C)=CCCC(C(=O)O)C1CCC2(C)C3=C(CCC12C)C1(C)CCC(=O)C(C)(C)C1CC3 (stereo not drawn) [Beta-Elemonic],96% and 89.7%,87.7%,92.7%,99%,88.8%,93.1%,100%,101%
C=C[C@@]12CN(C)[C@H]3C[C@]14C(=Nc1ccccc14)[C@@H]1C[C@@H]2[C@@H]3CO1 [Koumine],99.2% and 99.1%,98.6%,102%,102%,104%,96.2%,101%,101%
O=C(CC1NCCCC1O)Cn1cnc2cc(Br)c(Cl)cc2c1=O (configuration not stated) [Halofuginone],6.09% and 15.2%,11%,8.89%,3.03%,0.77%,0.52%,0.78%,5.46%
COC(=O)c1ccccc1C(=O)OC [Dimethyl phthalate],86.9% and 85.8%,84%,85.6%,93.4%,87.5%,85.8%,89.5%,80.7%
CNCC(=O)c1ccc(O)c(O)c1 [Adrenalone HCl],97.4% and 92.4%,98.3%,91.8%,92.3%,88.6%,94%,90.5%,97.5%
Cn1c(COP(=O)(NCCBr)NCCBr)cnc1[N+](=O)[O-],102% and 109%,103%,39.3%,56%,29.1%,12.8%,29.4%,40.1%
N#CC=C1C=CC(O)C(O)C1OC1OC(CO)C(O)C(O)C1O (configuration not stated) [Lithospermoside],89.9% and 83.2%,84.3%,86.5%,97.5%,87.4%,91.7%,95%,116%
C=C1C[C@@H]2[C@H](CC[C@]3(C)C(=O)CC[C@@H]23)[C@@]2(C)C=CC(=O)C=C12 [Exemestane],93.7% and 96.7%,100%,82.8%,92.6%,80.3%,94.3%,90.2%,91.2%
CN1[C@@H]2C[C@@H](OC(=O)[C@H](CO)c3ccccc3)C[C@H]1[C@@H]1O[C@@H]12 [Scopolamine hydrobromide],97.1% and 95.9%,99.9%,101%,109%,104%,100%,102%,104%
C=C(C)[C@H]1Cc2c(ccc3c2O[C@@H]2COc4cc(OC)c(OC)cc4[C@@H]2C3=O)O1 [Rotenone (Barbasco)],12.8% and 22.4%,23.4%,5.86%,10.5%,15.6%,3.2%,9.69%,13.8%
